An excerpt weighted towards active compounds, which were near 6.6% of everything screened.
Mdm2-MdmX inh: inhibitors of human Mdm2-MdmX association, primary screen, cell-based, luminescence, split luciferase, SaOS-2, uHTS; SaOS-2 split-luciferase Mdm2/MdmX complementation; inhibition, % at 8 µM; 3% of 330,000 active;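 active means inhibition of at least 50% at 8 µM in the primary screen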
Target sequence (O15151 whole entry, looked up): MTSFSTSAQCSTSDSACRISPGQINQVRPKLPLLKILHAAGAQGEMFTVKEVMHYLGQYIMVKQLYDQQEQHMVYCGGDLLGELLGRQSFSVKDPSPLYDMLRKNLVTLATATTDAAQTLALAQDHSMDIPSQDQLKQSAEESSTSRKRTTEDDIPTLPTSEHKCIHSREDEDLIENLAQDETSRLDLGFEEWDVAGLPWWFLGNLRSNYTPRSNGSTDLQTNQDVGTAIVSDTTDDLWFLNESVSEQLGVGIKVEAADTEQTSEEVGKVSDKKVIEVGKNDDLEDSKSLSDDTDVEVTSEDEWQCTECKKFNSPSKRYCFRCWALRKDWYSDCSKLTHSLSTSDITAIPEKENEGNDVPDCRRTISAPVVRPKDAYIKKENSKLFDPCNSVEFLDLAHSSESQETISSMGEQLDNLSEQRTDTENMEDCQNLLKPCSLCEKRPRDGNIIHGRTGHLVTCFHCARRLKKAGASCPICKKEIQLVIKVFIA
Target sequence (Q00987 whole entry, looked up): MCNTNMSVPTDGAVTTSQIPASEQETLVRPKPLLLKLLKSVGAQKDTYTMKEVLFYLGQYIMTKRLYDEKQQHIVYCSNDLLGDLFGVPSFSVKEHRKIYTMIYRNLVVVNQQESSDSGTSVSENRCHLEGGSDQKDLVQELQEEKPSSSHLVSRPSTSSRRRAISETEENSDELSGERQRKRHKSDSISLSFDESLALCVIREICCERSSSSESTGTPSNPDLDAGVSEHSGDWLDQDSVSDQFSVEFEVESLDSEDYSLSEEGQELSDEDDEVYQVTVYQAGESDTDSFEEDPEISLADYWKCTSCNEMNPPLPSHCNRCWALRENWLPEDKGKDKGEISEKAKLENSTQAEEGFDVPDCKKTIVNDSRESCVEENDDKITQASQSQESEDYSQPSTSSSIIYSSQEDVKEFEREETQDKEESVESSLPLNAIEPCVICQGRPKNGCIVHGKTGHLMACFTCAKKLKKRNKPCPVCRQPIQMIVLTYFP
Gli-Sufu antag: Gli-Sufu pathway antagonists, primary screen, luciferase luminescence, Sufu-KO-LIGHT cells, uHTS; AID 588413, 2011; Sufu-KO-LIGHT fibroblasts, Gli luciferase reporter luminescence; 0.74% of 340,000 active; inhibition, % at 5 µM;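 active means inhibition above about 55%, limit read from the data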
CSC inhib: cancer stem cell viability inhibitors, primary screen, luminescence | 1.1% of 300,000 active | cancer stem cell-like cells viability | inhibition, % at 7.5 µM; in the data active means inhibition above about 75%; tested in HMLE shEcad cells
NR3A LBD binder: binders of NR3A ligand-binding domain, primary screen, biophysical, differential scanning fluorimetry, uHTS; Glutamate receptor ionotropic, NMDA 3A (GRIN3A) ligand-binding domain; NR3A LBD differential scanning fluorimetry, Tm shift; 0% = protein alone, 100% = glycine-bound protein; Tm shift relative to glycine control, % at 25 µM; 2.5% of 340,000 active;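 active means melting temperature shift of at least 10% of the positive control shift, at one fixed dose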
MPTP inh: mitochondrial permeability transition pore inhibitors, primary screen, biochemical, isolated mouse mitochondria, absorbance; Ca2+ swelling absorbance, 30 min; inhibition, % at 10 µM; 1.4% of 360,000 active; AID 602449, 2012;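 active means inhibition of 50% or more, scaled per plate between neutral and stimulator controls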
Beta apoptosis: inhibitors of cytokine-induced beta cell apoptosis, primary screen, luminescence. INS-1E cytokine-induced death, ATP luminescence, 48 h; percent of positive-control rescue, neutral wells zero. protection from apoptosis, % (test concentration not listed). 0.8% of 300,000 active. AID 435005, 2010;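 active means Every replicate reaches about 75%, or at least half do and their mean reaches it too, limit read from the data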;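 further: higher means more ATP so stronger rescue from cytokine killing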
Large screens that a line does not name were inactive.

O=C(NCC1CC1)Nc1ccccc1F	none
Cn1c(=O)cc(OCCCC(=O)NCc2ccccn2)c2ccccc21	none
N#Cc1ccc(-c2csc(NNC(=O)c3ccccc3)n2)cc1	Beta apoptosis 79
CN(C(=O)c1ccccc1OCc1ccc(F)cc1)c1c(N)n(Cc2ccccc2)c(=O)[nH]c1=O	none (no result: CSC inhib, Beta apoptosis)
O=[N+]([O-])c1nn(-c2ccc3c(c2)OCCO3)n(O)c1=NCc1ccc(F)cc1	NR3A LBD binder 13.0
COc1ccc(NC(=O)CC2C(=O)N(c3ccc(Cl)cc3)C(=S)N2CCc2ccncc2)cc1 (stereo unspecified)	NR3A LBD binder 10.0
COc1cccc(C=NNc2nc3ccccc3s2)c1OC	none (no result: Mdm2-MdmX inh, CSC inhib, Beta apoptosis)
Cc1ccc(N=Nc2ccc(O)cc2)c(Br)c1	CSC inhib 86.8, NR3A LBD binder 13.2
COc1ccc(NC(=O)Nc2ccc3nonc3c2)cc1	NR3A LBD binder 18.7 (no result: Beta apoptosis)
COc1ccc(/C=C2\SC(=N)N(c3nccs3)C2=O)cc1OC	CSC inhib 77
Cc1ccn2cc(-c3cccc(NC(=O)c4cccs4)c3)nc2c1	none
O=C(Nc1ccc2oc(=O)ccc2c1)c1ccc(-c2cccc([N+](=O)[O-])c2)o1	NR3A LBD binder 35.3
C[C@H](NC(=O)OC(C)(C)C)C(=O)N/N=C/c1ccc2nccnc2c1	none
COc1cccc(/C=C2\SC(=O)NC2=O)c1OCc1ccc(C(=O)O)cc1	NR3A LBD binder 15.5
CCn1c(C)c(C)c2cc(C(=O)Nc3cccc(Cl)c3)ccc21	CSC inhib 81
CC1CCN(CCOc2cccc(Br)c2)CC1	NR3A LBD binder 10.6
Cc1cccc(NC(=O)c2ccc(-c3ccccc3[N+](=O)[O-])o2)c1	NR3A LBD binder 27.2
CCc1nc(Nc2ccc(OC)cc2OC)c2oc3ccccc3c2n1	none
COc1cc(/C=N/N2CCOCC2)ccc1OCc1ccc(Cl)cc1	NR3A LBD binder 22
O=C(COC(=O)CCc1c[nH]c2ccccc12)NCc1ccccc1	NR3A LBD binder 12
O=C1NCCN1CCNc1nc(NCC2CC2)nc2cc(-c3ccccc3)sc12	none (no result: Mdm2-MdmX inh, Gli-Sufu antag, CSC inhib, NR3A LBD binder, Beta apoptosis)
O=C(COC(=O)CCC1CCCC1)Nc1nc2c(F)c(F)c(F)cc2s1	NR3A LBD binder 21.9
O=C(CSc1ccsc1[N+](=O)[O-])Nc1cccc(F)c1	NR3A LBD binder 20 (no result: Mdm2-MdmX inh, CSC inhib, Beta apoptosis)
Cc1nc(-c2ccc(F)cc2)c(CC(=O)N(C)CC(=O)Nc2ccc(Cl)c(C(F)(F)F)c2)s1	NR3A LBD binder 12 (no result: Mdm2-MdmX inh, CSC inhib, Beta apoptosis)
COc1ccc(NS(=O)(=O)c2ccc(-c3coc(C)n3)cc2)cc1	none
O=C(Cn1cc([N+](=O)[O-])cn1)Nc1cccnc1	none
COc1ccc(Br)cc1CNC(C)c1ccccc1 (stereo unspecified)	NR3A LBD binder 21
Cc1cc(C)c[n+](-c2[nH]c(=O)sc2/C=N/NC([S-])=Nc2ccccc2)c1	none
O=C(N/N=C\c1ccc(Cl)cc1)C1=NOC2COC3(CCN(c4ccc([N+](=O)[O-])cc4)CC3)OCC12 (stereo unspecified)	none
CNc1n[nH]c(-c2ccccc2)n1	none (no result: Mdm2-MdmX inh, Gli-Sufu antag, CSC inhib, NR3A LBD binder, Beta apoptosis)
O=C(/C=C1\SC(=O)N(CC(=O)Nc2ccc(F)cc2)C1=O)Nc1ccc(Cl)cc1	NR3A LBD binder 27.2 (no result: Beta apoptosis)
CCc1ccc(/C=C\C(=O)N2CCCC2)cc1	none (no result: CSC inhib, Beta apoptosis)
COc1cc(/C=N/NC(=O)COc2cccc(F)c2)ccc1OS(=O)(=O)c1ccc(C)cc1	none (no result: Beta apoptosis)
Cc1nn(C)cc1/C=N\NC(=O)c1csc2c1CCCC2	none
Cc1cc(C(N)=O)c2cc(Br)ccc2n1	NR3A LBD binder 13
C[C@H](NC(=O)c1ccco1)C(=O)NCc1cccs1	none
COc1ccc(CCNC(=S)NCCc2c[nH]c3ccccc23)cc1	NR3A LBD binder 30.7
CCNCc1ccc(OCc2cccs2)c(OCC)c1	none (no result: CSC inhib)
O=C1CN(c2ccc(Cl)cc2)C2(CCCCC2)S1	none
O=[N+]([O-])c1ccc(S(=O)(=O)NCCN2CCOCC2)cc1	none
CCOCc1nnc(NC(=O)c2c(-c3ccccc3)noc2C)s1	none (no result: CSC inhib, Beta apoptosis)
Cc1ccc2nc(-c3ccccn3)c(NC3CCCC3)n2c1	Beta apoptosis 102.3
COc1ccc(/C=N/NC(=O)c2ccc(OC)c(OC)c2)cc1COc1c(F)c(F)c(F)c(F)c1F	NR3A LBD binder 12.0
CC(NC(=O)c1ccc(Cl)c(Cl)c1)c1ccc(-c2ccccc2)cc1 (stereo unspecified)	NR3A LBD binder 16
CCCCOc1cccc(C(=O)NC(=S)Nc2cccc(C(F)(F)F)c2)c1	NR3A LBD binder 12 (no result: Beta apoptosis)
COc1ccc(Nc2cc(C)c3cc([N+](=O)[O-])ccc3n2)cc1	NR3A LBD binder 28
COc1cccc(/C=C2\SC(=O)N(CCC(=O)N3CCCCC3CCO)C2=O)c1 (stereo unspecified)	none
CN1CCN(Cc2ccc(Sc3ccc(Cl)cc3)c([N+](=O)[O-])c2)CC1	CSC inhib 86.0
O=C(Nc1ccc(-c2csc(Nc3ccccc3)n2)cc1)c1ccccc1	NR3A LBD binder 17
Cc1cc(N(C)/N=C/c2ccccc2)nc(-c2ccccc2O)n1	none
COc1ccc(CCNC(=O)c2cc3c(cc2Cl)N2CCCCCC2=NS3(=O)=O)cc1	none
N=C1S/C(=C\c2ccc(-c3cccc(Cl)c3)o2)C(=O)N1c1nccs1	Gli-Sufu antag 88 (no result: Mdm2-MdmX inh)
Cc1ccc2nc(/C(C#N)=C\c3cc(O)ccc3[N+](=O)[O-])[nH]c2c1	none (no result: Beta apoptosis)
O=C(COC(=O)CNC(=O)c1ccccc1)Nc1ccc(F)c([N+](=O)[O-])c1	NR3A LBD binder 13
COc1cc(C(=O)NNC(=O)C2CC2)cc(OC)c1OC	NR3A LBD binder 15
CCCCCCN1C2=NCCN2c2ccccc21	none (no result: Beta apoptosis)
Cc1csc(=O)n1CCC(=O)OCc1nnc(-c2ccc(Cl)cc2)o1	none (no result: CSC inhib, Beta apoptosis)
Cc1ccc(NC(=S)N/N=C2\CC(C)(C)Oc3ccc(O)cc32)cc1	none
CCN(CC)c1ccc(/C=N/NC(=O)c2cc3ccccc3[nH]2)cc1	NR3A LBD binder 14
COc1ccc(-c2ccnc(SCC(=O)c3ccc(Cl)cc3)n2)cc1	none
Cn1c(CO)nc2c3ccccc3ccc21	none
COc1ccccc1NC(=S)NC(=O)c1ccc(-c2ccc(Cl)cc2)o1	none
c1ccc(NNC2=NCCCCC2)cc1	CSC inhib 84
Cn1nc([N+](=O)[O-])c(C(C#N)c2ccccn2)c(Cl)c1=O (stereo unspecified)	CSC inhib 88.4
O=C(N/N=C\c1c[nH]c2ccccc12)c1ccc(O)cc1	NR3A LBD binder 41.5
CCOc1ccc(C(=O)NCCCCNC(=O)c2ccc(OCC)cc2)cc1	NR3A LBD binder 15
O=C(CCN1C(=O)/C(=C/c2ccccc2Cl)SC1=S)NC1CCS(=O)(=O)C1 (stereo unspecified)	none
O=C(NCCc1ccccc1)C1=CCN(S(=O)(=O)c2ccccc2)CC1	none
Cc1cccc(C(=O)OCC(=O)N(C)CC(=O)Nc2ccc(Cl)c(C(F)(F)F)c2)c1	NR3A LBD binder 12

Source: PubChem BioAssay (several laboratories)
